Laboratory results as given in article PMC11006913.
Residue numbers refer to the chain shown, from its start.

Experiments:
Assay in all cases: PBM; 200 nM protein, PBS
Conditions in all cases: dsDNA, one strand shown
PAX4 [1] = molecular target: T1, PAX4 (Homo sapiens, UniProt O43316 9-242, R200K)
T1 sequence: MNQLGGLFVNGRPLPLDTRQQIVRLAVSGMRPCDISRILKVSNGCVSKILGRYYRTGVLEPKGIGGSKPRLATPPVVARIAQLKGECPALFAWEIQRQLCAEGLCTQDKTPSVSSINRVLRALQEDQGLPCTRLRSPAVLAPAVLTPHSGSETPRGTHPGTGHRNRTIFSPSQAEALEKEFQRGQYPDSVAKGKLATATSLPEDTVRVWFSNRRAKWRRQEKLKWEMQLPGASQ

PAX4 [2] = molecular target: T2, PAX4 (Homo sapiens, UniProt O43316 9-242)
T2 sequence: T1 sequence with K192R

HOXA2 [3] = molecular target: HOXA2 (Homo sapiens, UniProt O43364 129-215, R185T)
Chain of HOXA2 (Homo sapiens, UniProt O43364 129-215, R185T) (O43364 129-215 R185T): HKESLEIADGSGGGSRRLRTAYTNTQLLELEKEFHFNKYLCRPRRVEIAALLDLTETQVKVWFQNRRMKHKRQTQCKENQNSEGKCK

ALX3 [4] = molecular target: ALX3 (Homo sapiens, UniProt O95076 139-225, N203Q)
Chain of ALX3 (Homo sapiens, UniProt O95076 139-225, N203Q) (O95076 139-225 N203Q): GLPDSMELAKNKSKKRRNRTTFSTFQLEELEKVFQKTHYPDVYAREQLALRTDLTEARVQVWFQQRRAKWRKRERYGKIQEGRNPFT

PAX4 [5] = molecular target: T3, PAX4 (Homo sapiens, UniProt O43316 9-242, R200Q)
T3 sequence: T1 sequence with K192Q

HOXA2 [6] = molecular target: HOXA2 (Homo sapiens, UniProt O43364 129-215, R185K)
Chain of HOXA2 (Homo sapiens, UniProt O43364 129-215, R185K) (O43364 129-215 R185K): as the sequence (O43364 129-215 R185T) above, with T57K counted along it

PAX4 [7] = molecular target: T4, PAX4 (Homo sapiens, UniProt O43316 9-242, F177V)
T4 sequence: T1 sequence with F169V, K192R

ALX3 [8] = molecular target: ALX3 (Homo sapiens, UniProt O95076 139-225)
Chain of ALX3 (Homo sapiens, UniProt O95076 139-225) (O95076 139-225): as the sequence (O95076 139-225 N203Q) above, with Q65N counted along it

PAX4 [9] = molecular target: T5, PAX4 (Homo sapiens, UniProt O43316 9-242, F177Y)
T5 sequence: T1 sequence with F169Y, K192R

ALX3 [10] = molecular target: ALX3 (Homo sapiens, UniProt O95076 139-225, L168Q)
Chain of ALX3 (Homo sapiens, UniProt O95076 139-225, L168Q) (O95076 139-225 L168Q): as the sequence (O95076 139-225 N203Q) above, with L30Q, Q65N counted along it

ALX3 [11] = molecular target: ALX3 (Homo sapiens, UniProt O95076 139-225, L168V)
Chain of ALX3 (Homo sapiens, UniProt O95076 139-225, L168V) (O95076 139-225 L168V): as the sequence (O95076 139-225 N203Q) above, with L30V, Q65N counted along it

PAX4 [12] = molecular target: T6, PAX4 (Homo sapiens, UniProt O43316 9-242, R227W)
T6 sequence: T1 sequence with K192R, R219W

HOXA2 [13] = molecular target: HOXA2 (Homo sapiens, UniProt O43364 129-215, Y150S)
Chain of HOXA2 (Homo sapiens, UniProt O43364 129-215, Y150S) (O43364 129-215 Y150S): as the sequence (O43364 129-215 R185T) above, with Y22S, T57R counted along it

ALX3 [14] = molecular target: ALX3 (Homo sapiens, UniProt O95076 139-225, N203S)
Chain of ALX3 (Homo sapiens, UniProt O95076 139-225, N203S) (O95076 139-225 N203S): as the sequence (O95076 139-225 N203Q) above, with Q65S counted along it

HOXA2 [15] = molecular target: HOXA2 (Homo sapiens, UniProt O43364 129-215)
Chain of HOXA2 (Homo sapiens, UniProt O43364 129-215) (O43364 129-215): as the sequence (O43364 129-215 R185T) above, with T57R counted along it

HOXD13 [16] = molecular target: HOXD13 (Homo sapiens, UniProt P35453 263-343, T313R)
Chain of HOXD13 (Homo sapiens, UniProt P35453 263-343, T313R) (P35453 263-343 T313R): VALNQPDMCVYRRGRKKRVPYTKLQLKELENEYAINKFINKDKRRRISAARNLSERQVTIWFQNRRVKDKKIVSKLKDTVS

PITX2 = PITX2 (Homo sapiens, UniProt Q99697 72-157)
HOXD13 [17] = molecular target: HOXD13 (Homo sapiens, UniProt P35453 263-343)
Chain of HOXD13 (Homo sapiens, UniProt P35453 263-343) (P35453 263-343): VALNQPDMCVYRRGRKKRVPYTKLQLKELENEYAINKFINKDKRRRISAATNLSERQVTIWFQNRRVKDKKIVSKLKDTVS

HOXD13 [18] = molecular target: HOXD13 (Homo sapiens, UniProt P35453 263-343, T313A)
Chain of HOXD13 (Homo sapiens, UniProt P35453 263-343, T313A) (P35453 263-343 T313A): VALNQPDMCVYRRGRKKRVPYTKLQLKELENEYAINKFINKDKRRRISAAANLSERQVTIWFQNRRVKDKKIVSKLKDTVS

Sequence	binding signal (PAX4 [1])	binding signal (PAX4 [2])	binding signal (HOXA2 [3])	binding signal (ALX3 [4])	binding signal (PAX4 [5])	binding signal (HOXA2 [6])	binding signal (PAX4 [7])	binding signal (ALX3 [8])	binding signal (PAX4 [9])	binding signal (ALX3 [10])	binding signal (ALX3 [11])	binding signal (PAX4 [12])	binding signal (HOXA2 [13])	binding signal (ALX3 [14])	binding signal (HOXA2 [15])	binding signal (HOXD13 [16])	binding signal (PITX2)	binding signal (HOXD13 [17])	binding signal (HOXD13 [18])
GGGGGGGA	9.06 upbm affinity estimate (log intensity, higher = more binding, comparable within an allelic series)	9.13 upbm affinity estimate (log intensity, higher = more binding, comparable within an allelic series)	6.89 upbm affinity estimate (log intensity, higher = more binding, comparable within an allelic series)	7.53 upbm affinity estimate (log intensity, higher = more binding, comparable within an allelic series)	9.12 upbm affinity estimate (log intensity, higher = more binding, comparable within an allelic series)	9.81 upbm affinity estimate (log intensity, higher = more binding, comparable within an allelic series)	9.01 upbm affinity estimate (log intensity, higher = more binding, comparable within an allelic series)	7.53 upbm affinity estimate (log intensity, higher = more binding, comparable within an allelic series)	9.15 upbm affinity estimate (log intensity, higher = more binding, comparable within an allelic series)	7.42 upbm affinity estimate (log intensity, higher = more binding, comparable within an allelic series)	7.45 upbm affinity estimate (log intensity, higher = more binding, comparable within an allelic series)	9.15 upbm affinity estimate (log intensity, higher = more binding, comparable within an allelic series)	10.2 upbm affinity estimate (log intensity, higher = more binding, comparable within an allelic series)	7.55 upbm affinity estimate (log intensity, higher = more binding, comparable within an allelic series)	7.05 upbm affinity estimate (log intensity, higher = more binding, comparable within an allelic series)				
CGGCGTCA	9.36 upbm affinity estimate (log intensity, higher = more binding, comparable within an allelic series)	9.43 upbm affinity estimate (log intensity, higher = more binding, comparable within an allelic series)			9.37 upbm affinity estimate (log intensity, higher = more binding, comparable within an allelic series)		9.21 upbm affinity estimate (log intensity, higher = more binding, comparable within an allelic series)		9.24 upbm affinity estimate (log intensity, higher = more binding, comparable within an allelic series)			9.35 upbm affinity estimate (log intensity, higher = more binding, comparable within an allelic series)				9.54 upbm affinity estimate (log intensity, higher = more binding, comparable within an allelic series)	8.08 upbm affinity estimate (log intensity, higher = more binding, comparable within an allelic series)	9.49 upbm affinity estimate (log intensity, higher = more binding, comparable within an allelic series)	9.61 upbm affinity estimate (log intensity, higher = more binding, comparable within an allelic series)
AAAATCAG	10.5 upbm affinity estimate (log intensity, higher = more binding, comparable within an allelic series)	10.7 upbm affinity estimate (log intensity, higher = more binding, comparable within an allelic series)			10.6 upbm affinity estimate (log intensity, higher = more binding, comparable within an allelic series)		10.1 upbm affinity estimate (log intensity, higher = more binding, comparable within an allelic series)												
GCCCCACC	9.5 upbm affinity estimate (log intensity, higher = more binding, comparable within an allelic series)	9.33 upbm affinity estimate (log intensity, higher = more binding, comparable within an allelic series)			9.38 upbm affinity estimate (log intensity, higher = more binding, comparable within an allelic series)		9.19 upbm affinity estimate (log intensity, higher = more binding, comparable within an allelic series)		9.3 upbm affinity estimate (log intensity, higher = more binding, comparable within an allelic series)			9.4 upbm affinity estimate (log intensity, higher = more binding, comparable within an allelic series)				9.66 upbm affinity estimate (log intensity, higher = more binding, comparable within an allelic series)		9.74 upbm affinity estimate (log intensity, higher = more binding, comparable within an allelic series)	9.8 upbm affinity estimate (log intensity, higher = more binding, comparable within an allelic series)
